Experiment [1] concerns the target Bile acid receptor (Homo sapiens) (UniProt Q96RI1). Description: ATG_IR1_CIS: Attagene CIS-FACTORIAL HepG2 Assay for human Nuclear Receptor Subfamily 1 Group H Member 4 (NR1H4), IR1 submotif (AID 2282946). The settings on record: IR1 reporter transcription, actives raise or lower the signal. An outline of the steps:
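HepG2 cells transiently transfected with multiplexed cis-element reporter units read endogenous transcription factor activity. After 24 h compound exposure, reporter mRNA was quantified by RT-PCR, fluorescent labelling, HpaI digestion and capillary electrophoresis; bidirectional fitting versus DMSO baseline.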

The nature of experiment [2]: ATG_GRE_CIS: Attagene CIS-FACTORIAL HepG2 Assay for human Glucocorticoid Response Elements (GRE) (AID 2282947). The note with it: HepG2 GRE cis-reporter, Attagene multiplex mRNA; actives raise or lower the signal. An outline of the steps:
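Reporter transcripts read by RT-PCR with capillary electrophoresis fluorescence after a 24 h chemical exposure of HepG2 cells transiently transfected with multiple cis-element reporter units. Gain or loss fitted against DMSO.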

Experiment [3] can be described thus: ATG_M_32_CIS: Attagene CIS-FACTORIAL HepG2 Assay for M32 Transcription Factor (Internal Marker) (AID 2282949).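 Also: background control marker of the multiplexed CIS panel rather than a real target.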 The settings on record: HepG2 Attagene cis-factorial M32 reporter, mRNA; actives raise or lower the signal. An outline of the steps: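 HepG2 human liver cells transiently transfected with cis-promoter-driven multiple reporter transcription units, dosed 24 h. Reporter mRNA quantified by RT-PCR, FAM-labelled primer extension, HpaI digest and capillary electrophoresis; bidirectional fit versus DMSO baseline.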

Experiment [4] can be described thus: ATG_M_06_CIS: Attagene CIS-FACTORIAL HepG2 Assay for M06 Transcription Factor (Internal Marker) (AID 2282950). The settings on record: HepG2 Attagene CIS-FACTORIAL M06 internal marker reporter; actives raise or lower the signal. The method in brief:
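Fluorescence-labelled RT-PCR products from cis-promoter reporter units, cut with HpaI and resolved by capillary electrophoresis, give the signal. Cells are human HepG2, dosed for 24 h. Serves as background control, fitted relative to DMSO.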

The target of experiment [5] is Hepatocyte nuclear factor 6 (Homo sapiens) (UniProt Q9UBC0). Nature of the experiment: ATG_HNF6_CIS: Attagene CIS-FACTORIAL HepG2 Assay for human Hepatocyte Nuclear Factor 6 (HNF6) (AID 2282952). The settings on record: HepG2 Attagene cis-factorial HNF6 reporter transcription; actives raise or lower the signal. The method in brief:
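Readout: fluorescent reporter-transcript fragments resolved by capillary electrophoresis after RT-PCR, reflecting endogenous factor activity in transfected HepG2. Exposure 24 h. Gain or loss of signal fitted bidirectionally against DMSO.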

For experiment [6], the target named is Heat shock factor protein 1 (Homo sapiens) (UniProt Q00613). Nature of the experiment: ATG_HSE_CIS: Attagene CIS-FACTORIAL HepG2 Assay for human Heat Shock Transcription Factor 1 (HSE) (AID 2282953). The settings on record: HepG2 HSE cis-reporter, Attagene RNA transcription; actives raise or lower the signal. The method in brief: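 After a 24 h incubation with test chemical, transfected HepG2 cells were harvested for RNA; reporter transcripts were measured by RT-PCR and capillary electrophoresis. Values reflect gain or loss of signal relative to DMSO.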
Sequence of Heat shock factor protein 1 (Homo sapiens) (Q00613 whole entry, looked up): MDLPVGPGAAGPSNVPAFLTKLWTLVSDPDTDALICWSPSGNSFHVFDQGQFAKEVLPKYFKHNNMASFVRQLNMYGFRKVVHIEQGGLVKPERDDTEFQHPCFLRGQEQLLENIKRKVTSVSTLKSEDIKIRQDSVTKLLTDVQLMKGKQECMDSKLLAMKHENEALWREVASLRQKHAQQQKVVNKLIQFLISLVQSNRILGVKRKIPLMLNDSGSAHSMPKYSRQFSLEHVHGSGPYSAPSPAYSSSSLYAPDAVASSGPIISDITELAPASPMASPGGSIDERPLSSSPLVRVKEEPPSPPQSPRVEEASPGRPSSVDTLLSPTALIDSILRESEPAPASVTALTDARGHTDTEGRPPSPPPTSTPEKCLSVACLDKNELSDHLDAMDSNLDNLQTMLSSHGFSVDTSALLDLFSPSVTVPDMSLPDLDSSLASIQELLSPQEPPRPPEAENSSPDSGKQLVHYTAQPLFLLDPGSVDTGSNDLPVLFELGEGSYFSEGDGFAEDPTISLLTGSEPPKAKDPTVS

Experiment [7] can be described thus: ATG_MRE_CIS: Attagene CIS-FACTORIAL HepG2 Assay for human Metal Responsive Element (MRE) (AID 2282954). The note with it: HepG2 MRE cis-reporter transcription, Attagene multiplex; actives raise or lower the signal. An outline of the steps: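 Endogenous MRE-dependent transcription read as reporter mRNA in transiently transfected human HepG2 cells at 24 h. RNA reverse-transcribed, PCR-amplified, labelled and resolved by capillary electrophoresis; gain or loss relative to DMSO.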

Experiment [8] can be described thus: ATG_PBREM_CIS: Attagene CIS-FACTORIAL HepG2 Assay for human Phenobarbital-responsive Enhancer Module (PBREM) (AID 2282955). The settings on record: HepG2 PBREM cis-reporter, Attagene multiplexed transcription; actives raise or lower the signal. An outline of the steps: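 HepG2 cells transiently transfected with multiple cis-regulated reporter transcription units; endogenous factor activity at the PBREM element measured as reporter mRNA 24 h after dosing, via RT-PCR and capillary electrophoresis of fluorescent fragments; bidirectional fitting versus DMSO.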

Experiment [9] addresses Paired box protein Pax-6 (Homo sapiens) (UniProt P26367). Nature of the experiment: ATG_Pax6_CIS: Attagene CIS-FACTORIAL HepG2 Assay for human Paired Box 6 (PAX6) (AID 2282956). The note with it: HepG2 CIS-FACTORIAL PAX6 reporter transcription, RNA readout; actives raise or lower the signal. An outline of the steps:
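Readout: reporter transcript fluorescence after RT-PCR and capillary electrophoresis. Cells: HepG2, transiently transfected with cis-regulated MRTUs. Exposure 24 h. Gain or loss of signal fitted bidirectionally relative to DMSO.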

The nature of experiment [10]: ATG_PXRE_CIS: Attagene CIS-FACTORIAL HepG2 Assay for human Pregnane X Receptor Element (PXRE) (AID 2282957). The settings on record: HepG2 Attagene CIS-FACTORIAL PXRE reporter, mRNA; actives raise or lower the signal. An outline of the steps:
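Read-out: fluorescence of reporter-specific RT-PCR products resolved by capillary electrophoresis, fitted bidirectionally relative to DMSO. Human HepG2 liver cells carried transfected cis-promoter reporter units and were exposed to chemicals for 24 h.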

Experiment [11] is described as follows: ATG_PPRE_CIS: Attagene CIS-FACTORIAL HepG2 Assay for human Peroxisome Proliferator-activated Response Element (PPRE) (AID 2282958). The note with it: HepG2 PPRE cis-element reporter, Attagene transcription factor profiling; actives raise or lower the signal. The method in brief: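 HepG2 cells transiently transfected with multiplexed cis-element reporter units measure endogenous transcription factor activity. After 24 h compound exposure, reporter mRNA is quantified by RT-PCR, 6-FAM labeling, HpaI digestion and capillary electrophoresis; bidirectional fits are made against DMSO baseline.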

The nature of experiment [12]: ATG_RORE_CIS: Attagene CIS-FACTORIAL HepG2 Assay for human RAR-related Orphan Receptor Element (RORE) (AID 2282959). The settings on record: HepG2 Attagene cis-factorial RORE reporter, mRNA; actives raise or lower the signal. The method in brief: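 HepG2 cells transiently transfected with multiple cis-element reporter transcription units, exposed to chemical for 24 h. Reporter mRNA quantified by RT-PCR, 6-FAM primer-extension labeling, HpaI digestion and capillary electrophoresis; bidirectional fit versus DMSO baseline.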

Experiment [13] is described as follows: ATG_Sox_CIS: Attagene CIS-FACTORIAL HepG2 Assay for human SRY-box transcription factor (SOX) (AID 2282960). The note with it: HepG2 Attagene cis-factorial SOX reporter, mRNA; actives raise or lower the signal. An outline of the steps: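 HepG2 cells transiently transfected with cis-element-driven multiple reporter transcription units, dosed 24 h; reporter mRNA measured by RT-PCR, FAM labelling, HpaI digestion and capillary electrophoresis. Bidirectional fit versus DMSO baseline.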

The target in experiment [14] is Transcription factor Sp1 (Homo sapiens) (UniProt P08047). Nature of the experiment: ATG_Sp1_CIS: Attagene CIS-FACTORIAL HepG2 Assay for human Specificity Protein 1 (Sp1) (AID 2282961). The settings on record: HepG2 Sp1 cis-reporter transcription, actives raise or lower the signal. The method in brief:
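HepG2 cells transiently transfected with multiple reporter transcription units driven by cis-regulatory elements; Sp1-responsive reporter mRNA measured 24 h after dosing by RT-PCR and capillary electrophoresis fluorescence, fitted bidirectionally against DMSO baseline.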

Experiment [15] is described as follows: ATG_SREBP_CIS: Attagene CIS-FACTORIAL HepG2 Assay for human Sterol Regulatory Element Binding (SREBP) (AID 2282962). The note with it: HepG2 Attagene cis-factorial SREBP reporter, mRNA; actives raise or lower the signal. An outline of the steps: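 Readout: fluorescent reporter-transcript peaks resolved by capillary electrophoresis after RT-PCR. Cells were human HepG2 carrying transfected cis-promoter reporter constructs, dosed for 24 h. Gain or loss of signal was fitted against DMSO controls.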

The target of experiment [16] is Signal transducer and activator of transcription 3 (Homo sapiens) (UniProt P40763). Description: ATG_STAT3_CIS: Attagene CIS-FACTORIAL HepG2 Assay for human Signal Transducer and Activator of Transcription 3 (STAT3) (AID 2282963). The note with it: HepG2, Attagene cis-factorial STAT3 reporter transcription; actives raise or lower the signal. The method in brief:
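Readout is reporter transcript quantified by RT-PCR and capillary electrophoresis, with 6-FAM primer extension and HpaI digestion. Total RNA is taken 24 h after dosing transiently transfected HepG2 carrying cis-regulated reporter units. Bidirectional fit against DMSO.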

The nature of experiment [17]: ATG_TA_CIS: Attagene CIS-FACTORIAL HepG2 Assay for human TA Basal Promoter (AID 2282964). The note with it: HepG2 Attagene CIS-factorial TA basal promoter reporter; actives raise or lower the signal. An outline of the steps:
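Multiplexed mRNA reporter assay, HepG2, 24 h. Reporter cDNA amplified, 6-FAM primer-extended, HpaI-cut, CE-sized; DMSO = negative control and baseline.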

The nature of experiment [18]: ATG_TCF_b_cat_CIS: Attagene CIS-FACTORIAL HepG2 Assay for human T-Cell-Factor with beta-catenin (TCF/b-cat) (AID 2282965). The note with it: HepG2 TCF/beta-catenin cis-reporter transcription, actives raise or lower the signal. An outline of the steps:
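Endogenous TCF/LEF activity read as reporter transcript level via RT-PCR and capillary electrophoresis fluorescence in transfected HepG2, 24 h exposure; gain or loss of signal fitted against DMSO controls.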

The nature of experiment [19]: ATG_ISRE_CIS: Attagene CIS-FACTORIAL HepG2 Assay for human Interferon Regulatory Factor 1 (IRF1) binding to an Interferon-Stimulated Response Element (ISRE) (AID 2282948). The settings on record: HepG2 ISRE cis-reporter (Attagene), mRNA transcription readout; actives raise or lower the signal. The method in brief: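 Read-out: fluorescent RT-PCR products resolved by capillary electrophoresis, reporting endogenous transcription factor activity via ISRE-driven reporter mRNA in transfected HepG2 cells dosed for 24 h; gain or loss fitted relative to DMSO.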

Active and inactive are the calls of the source. The calls were made as follows: active = hit-call score of the fitted dose curve at least 0.9, where 1 is the maximum; inactive = score below 0.9.

As usually defined, the AC50 is the midpoint of the concentration-response curve, whichever way the signal moves.

Sequence of Transcription factor Sp1 (Homo sapiens) (P08047 whole entry, looked up): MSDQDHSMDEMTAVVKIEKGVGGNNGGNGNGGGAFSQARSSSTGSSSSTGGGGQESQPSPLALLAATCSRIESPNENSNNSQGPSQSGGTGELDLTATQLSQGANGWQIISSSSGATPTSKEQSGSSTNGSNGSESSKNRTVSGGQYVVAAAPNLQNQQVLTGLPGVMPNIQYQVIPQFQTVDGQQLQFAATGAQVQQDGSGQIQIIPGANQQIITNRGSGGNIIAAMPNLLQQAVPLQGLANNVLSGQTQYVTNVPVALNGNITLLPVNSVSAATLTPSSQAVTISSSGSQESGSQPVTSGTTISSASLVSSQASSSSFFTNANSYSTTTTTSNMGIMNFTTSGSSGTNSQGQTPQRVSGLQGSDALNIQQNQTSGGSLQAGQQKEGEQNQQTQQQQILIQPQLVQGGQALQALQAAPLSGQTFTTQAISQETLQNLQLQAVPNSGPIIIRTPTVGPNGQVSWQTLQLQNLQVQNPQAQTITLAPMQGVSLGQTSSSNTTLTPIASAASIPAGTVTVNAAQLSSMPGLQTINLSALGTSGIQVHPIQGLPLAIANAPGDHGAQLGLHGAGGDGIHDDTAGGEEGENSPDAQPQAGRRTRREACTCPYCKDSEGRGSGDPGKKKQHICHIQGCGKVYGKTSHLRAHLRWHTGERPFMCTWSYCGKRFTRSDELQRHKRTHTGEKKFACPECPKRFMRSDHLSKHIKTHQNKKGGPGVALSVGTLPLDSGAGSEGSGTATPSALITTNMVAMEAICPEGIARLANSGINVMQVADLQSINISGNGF
Sequence of Signal transducer and activator of transcription 3 (Homo sapiens) (P40763 whole entry, looked up): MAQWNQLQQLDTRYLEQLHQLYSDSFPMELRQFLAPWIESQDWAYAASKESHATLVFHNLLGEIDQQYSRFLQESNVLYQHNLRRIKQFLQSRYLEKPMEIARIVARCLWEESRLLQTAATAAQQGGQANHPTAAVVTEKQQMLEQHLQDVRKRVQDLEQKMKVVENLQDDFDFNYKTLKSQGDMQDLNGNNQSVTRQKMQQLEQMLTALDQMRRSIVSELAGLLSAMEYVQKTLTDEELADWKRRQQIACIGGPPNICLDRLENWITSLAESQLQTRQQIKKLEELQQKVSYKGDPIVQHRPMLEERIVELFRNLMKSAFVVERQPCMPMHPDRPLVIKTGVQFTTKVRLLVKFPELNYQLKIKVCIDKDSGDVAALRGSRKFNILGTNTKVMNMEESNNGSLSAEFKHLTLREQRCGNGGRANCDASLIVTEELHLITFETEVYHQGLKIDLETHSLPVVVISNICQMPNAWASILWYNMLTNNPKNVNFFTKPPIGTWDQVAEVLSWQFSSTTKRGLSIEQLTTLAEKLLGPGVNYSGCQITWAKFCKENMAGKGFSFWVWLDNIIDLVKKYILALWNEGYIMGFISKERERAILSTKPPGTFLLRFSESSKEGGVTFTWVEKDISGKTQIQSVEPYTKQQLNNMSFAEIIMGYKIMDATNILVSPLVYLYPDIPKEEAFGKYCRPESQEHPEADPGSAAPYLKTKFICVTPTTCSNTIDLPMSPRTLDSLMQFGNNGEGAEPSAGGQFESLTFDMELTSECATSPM
Sequence of Hepatocyte nuclear factor 6 (Homo sapiens) (Q9UBC0 whole entry, looked up, the tested form may be a part): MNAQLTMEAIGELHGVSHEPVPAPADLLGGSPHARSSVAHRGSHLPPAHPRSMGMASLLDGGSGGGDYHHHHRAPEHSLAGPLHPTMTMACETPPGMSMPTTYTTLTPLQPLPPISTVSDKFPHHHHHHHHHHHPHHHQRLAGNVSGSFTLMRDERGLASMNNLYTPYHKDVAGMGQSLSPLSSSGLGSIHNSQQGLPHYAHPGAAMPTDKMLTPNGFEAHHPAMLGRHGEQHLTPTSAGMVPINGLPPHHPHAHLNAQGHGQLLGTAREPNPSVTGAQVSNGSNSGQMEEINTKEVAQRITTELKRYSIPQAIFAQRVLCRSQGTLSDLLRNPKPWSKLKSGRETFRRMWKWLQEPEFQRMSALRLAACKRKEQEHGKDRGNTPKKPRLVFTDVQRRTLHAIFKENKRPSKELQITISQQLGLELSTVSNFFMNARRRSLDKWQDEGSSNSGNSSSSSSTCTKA
Sequence of Paired box protein Pax-6 (Homo sapiens) (P26367 whole entry, looked up): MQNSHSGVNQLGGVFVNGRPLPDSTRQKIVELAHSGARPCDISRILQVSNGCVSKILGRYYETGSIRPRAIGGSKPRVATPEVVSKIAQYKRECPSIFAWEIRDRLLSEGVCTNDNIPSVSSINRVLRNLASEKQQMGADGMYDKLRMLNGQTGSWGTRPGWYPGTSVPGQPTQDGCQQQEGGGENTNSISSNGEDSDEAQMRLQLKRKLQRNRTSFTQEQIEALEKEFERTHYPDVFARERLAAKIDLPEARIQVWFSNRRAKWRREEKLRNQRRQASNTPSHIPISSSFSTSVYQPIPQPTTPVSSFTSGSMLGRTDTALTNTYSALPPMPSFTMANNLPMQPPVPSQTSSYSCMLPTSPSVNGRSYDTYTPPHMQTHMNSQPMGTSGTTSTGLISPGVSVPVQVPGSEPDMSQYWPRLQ
Sequence of Bile acid receptor (Homo sapiens) (Q96RI1 whole entry, looked up): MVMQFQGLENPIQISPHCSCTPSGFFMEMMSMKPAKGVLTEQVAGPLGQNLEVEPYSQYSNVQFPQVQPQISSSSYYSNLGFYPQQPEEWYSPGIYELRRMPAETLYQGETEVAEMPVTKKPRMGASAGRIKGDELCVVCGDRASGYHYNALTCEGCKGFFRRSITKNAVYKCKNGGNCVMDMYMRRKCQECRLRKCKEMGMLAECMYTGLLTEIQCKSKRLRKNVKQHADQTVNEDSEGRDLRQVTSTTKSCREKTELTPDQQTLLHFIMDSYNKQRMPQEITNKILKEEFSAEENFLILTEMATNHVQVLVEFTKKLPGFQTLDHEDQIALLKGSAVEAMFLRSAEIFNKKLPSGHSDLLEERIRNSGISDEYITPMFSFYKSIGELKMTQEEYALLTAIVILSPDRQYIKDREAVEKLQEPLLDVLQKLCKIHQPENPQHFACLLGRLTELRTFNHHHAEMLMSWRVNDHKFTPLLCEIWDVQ

In the case of `Cc1oncc1C(=O)Nc1ccc(C(F)(F)F)cc1`, the outcome in experiment [1], in [2], in experiment [3], in experiment [4], in experiment [5] and in [6] was inactive. Further, the call in experiment [7], in experiment [9], in experiment [10], in [12], in experiment [13] and in experiment [14] was inactive. The compound was called inactive in experiment [15], in experiment [16], in experiment [17] and in [18]. In addition, the AC50 was 143 µM (active) in [8] and 100 µM (active) in experiment [11].

Consider `Cc1cccc(N(C)C(=S)Oc2ccc3ccccc3c2)c1`, for which the call in experiment [1], in experiment [2], in experiment [3], in experiment [4], in [5] and in [6] was inactive. Moreover, the outcome in experiment [9], in experiment [13], in experiment [14], in experiment [15], in experiment [16] and in [17] was inactive. Moreover, the AC50 is 1.89 µM (active) in [7], 2.06 µM (active) in experiment [8], 24.4 µM (active) in experiment [11] and 20.5 µM (active) in [12].

In the case of `CCCCCCCCCCc1ccccc1`, the outcome in experiment [1], in experiment [2], in [3], in experiment [4], in experiment [5] and in [6] was inactive. Moreover, the call in [7], in experiment [9], in experiment [11], in experiment [12], in experiment [13] and in experiment [14] was inactive. Further, the call in [15], in [16], in experiment [17] and in experiment [18] was inactive.

`CC=C1CC2C=CC1C2` (configuration not stated): the compound was called inactive in experiment [1], in experiment [2], in experiment [19], in experiment [3], in experiment [5] and in experiment [6]. The outcome in experiment [8], in experiment [9], in [11], in [12], in experiment [13] and in [14] was inactive. The compound was classed as inactive in experiment [16], in [17] and in experiment [18]. For the same compound, the figures for the AC50 in experiment [7] and in experiment [10] were 87.6 µM (active) and 3.1 µM (active), respectively.

For the origin of these results see PubChem BioAssay (EPA / NIEHS).
